Pf Dd2 growth: blocks growth of Plasmodium falciparum Dd2 parasites. P. falciparum Dd2 growth, SYBR Green, 72 h; active compounds read low. activity change, % at 10 µM. hit rate 2.3% among 94,000. AID 1159554; in the data active means activity change below about -80%; inconclusive means no clear call, values can overlap the other calls
C diff growth: blocks growth of Clostridium difficile; AID 1259249; Clostridium difficile clinical isolate growth, OD600, 24 h; active compounds read low; growth activity, negative = inhibition, % at 16 µg/mL (by protocol); hit rate 0.25% among 86,000;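 active means mean growth activity at or below -80% and every replicate also at or below -80%; inconclusive means mean at or below -80% but some replicate above -80%; inactive means mean growth activity above -80%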;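 further: 0% = DMSO wells and -100% = levofloxacin 16 µg/mL wells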
T cruzi growth: blocks T. cruzi growth in NIH3T3 culture; hit rate 5.9% among 77,000; inhibition, % at 8.34 µM; T. cruzi beta-gal in NIH3T3, GalScreen luminescence, 90 h; AID 624255;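 active means mean inhibition above about 93%, with at least 55% of replicates each passing it, limit read from the data, passing the limit was not always enough; inconclusive means only one of those two conditions holds; inactive means neither condition holds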
An asterisk follows results filed as active; ? = inconclusive; · = not tested or not shown; ! = a repeat was not active. Compounds with a hit are over-represented: about 6.7% of the library has one in this group of screens.

SMILES	Pf Dd2 growth	C diff growth	T cruzi growth
O=C(C[C@@H]1C=C[C@@H](NC(=O)CN2CCOCC2)[C@H](CO)O1)NCCc1ccncc1	12.9	-1.2	·
CO[C@H]1CN(C)C(=O)c2ccc(NC(C)=O)cc2OC[C@@H](C)N(C(=O)C2CCCCC2)C[C@H]1C	·	·	48.3
COc1ccc(S(=O)(=O)Nc2cccc3c2O[C@H](CN(C)Cc2ccc(C(=O)Nc4ccccc4N)cc2)[C@H](C)CN([C@H](C)CO)C3=O)cc1	-87.4*	10.5	89.8
COc1ccc2c3c([nH]c2c1)[C@@H](CO)N(C(=O)c1ccncc1)CC31CN(Cc2cccnc2)C1	45.4	·	·
COc1ccc(CN(C)C[C@H]2OCCCC[C@@H](C)Oc3ccc(NC(=O)Nc4cccc5ccccc45)cc3C(=O)N([C@H](C)CO)C[C@H]2C)cc1	-86.7*	-11.4	118.5
CC(C)NC(=O)N(C)C[C@@H]1OCCCC[C@@H](C)Oc2ccc(NS(C)(=O)=O)cc2C(=O)N([C@H](C)CO)C[C@H]1C	35.9	·	-17.5
O=C(Nc1ccccc1F)N1CCCCN2[C@H](CO)[C@H](c3ccc(C#Cc4ccccc4)cc3)[C@@H]2C1	-89.0*	-2.2	75.0
CCCN(C)C[C@H]1OCCCC[C@H](C)Oc2ccc(NS(=O)(=O)c3ccc(C)cc3)cc2C(=O)N([C@H](C)CO)C[C@H]1C	-85.9*	8.2	80.9
C[C@@H]1CN([C@@H](C)CO)C(=O)Cc2cc(NS(C)(=O)=O)ccc2O[C@@H]1CN(C)C(=O)Nc1ccc(F)cc1	8.8	5.8	12.6
Cc1noc(C)c1S(=O)(=O)Nc1ccc2c(c1)C(=O)N([C@@H](C)CO)C[C@H](C)[C@@H](CN(C)S(=O)(=O)c1ccc(Cl)cc1)OCCCC[C@@H](C)O2	-83.6*	11.7	77.9
C[C@H]1CN([C@@H](C)CO)C(=O)c2c(c3ccccc3n2C)-c2ccccc2CO[C@@H]1CN(C)Cc1ccc(Oc2ccccc2)cc1	-87.5*	32.4	·
COc1ccccc1-c1ccc([C@@H]2[C@H](C#N)N(C(=O)CN(C)C)[C@H]2CO)cc1	-11.3	13.3	52.9
O=C(C[C@H]1C=C[C@@H](NC(=O)c2ccccn2)[C@@H](CO)O1)NCc1cc(F)cc(F)c1	-1.2	·	-14.7
C[C@H]1CCCCO[C@H](CN(C)S(=O)(=O)c2ccc(Cl)cc2)[C@@H](C)CN([C@@H](C)CO)C(=O)c2cc(NS(=O)(=O)c3ccccc3)ccc2O1	-89.7*	0.2	·
CCCNC[C@H]1[C@@H](c2ccc(C3=CCCCC3)cc2)[C@@H](CO)N1C(=O)C1CCC1	-83.3*	6.6	·
COc1ccc(NC(=O)N(C)C[C@H]2OCCCC[C@@H](C)Oc3ccc(NC(=O)Nc4cccc5ccccc45)cc3C(=O)N([C@@H](C)CO)C[C@H]2C)cc1	-75.6	-1.4	66.5
C[C@H]1CN([C@@H](C)CO)C(=O)c2cc(NC(=O)CCCN(C)C)ccc2O[C@@H]1CN(C)C(=O)NC1CCCCC1	-6.8	0.1	9.4
COc1ccc(NC(=O)Nc2ccc3c(c2)C(=O)N([C@H](C)CO)C[C@@H](C)[C@@H](CN(C)Cc2ccc4c(c2)OCO4)OCCCC[C@H](C)O3)cc1	-72.2	11.5	92.2
CCCNC(=O)N(C)C[C@@H]1Oc2ncc(-c3ccccc3F)cc2C(=O)N([C@@H](C)CO)C[C@@H]1C	2.5	-5.0	·
Cc1ccc(S(=O)(=O)N(C)C[C@@H]2OCCCC[C@@H](C)Oc3ccc(NS(=O)(=O)c4ccc(Cl)cc4)cc3C(=O)N([C@H](C)CO)C[C@H]2C)cc1	-53.7	3.4	76.9
Cc1ccc(S(=O)(=O)Nc2ccc3c(c2)C(=O)N([C@H](C)CO)C[C@@H](C)[C@H](CN(C)S(=O)(=O)c2ccc(Cl)cc2)OCCCC[C@@H](C)O3)cc1	-80.9*	-1.0	54.8
C[C@@H]1CN([C@@H](C)CO)C(=O)c2cc(NC(=O)Cc3ccccc3)ccc2O[C@@H]1CN(C)Cc1ccc(C(=O)Nc2ccccc2N)cc1	-85.9*	3.1	44.5
C[C@@H]1CN([C@@H](C)CO)S(=O)(=O)c2ccc(C#CCN(C)C)cc2O[C@@H]1CN(C)Cc1ccccc1F	-47.1	-1.4	84.4
O=C(C[C@@H]1C[C@H]2c3cc(NC(=O)C4CCC4)ccc3O[C@H]2[C@@H](CO)O1)NCC1CC1	-20.4	-1.7	-4.1
C[C@@H]1CN([C@H](C)CO)S(=O)(=O)c2ccc(-c3cccc(F)c3)cc2O[C@@H]1CN(C)CC1CC1	-41.1	-2.4	5.2
SMILES	Pf Dd2 growth	C diff growth	T cruzi growth
N#C[C@@H]1[C@H](c2ccc(C#Cc3ccccc3F)cc2)[C@@H](CO)N1C(=O)C1CCCC1	-59.4	26.2	·
C[C@@H]1CN([C@H](C)CO)C(=O)c2cc(NC(=O)C3CCCCC3)ccc2O[C@H]1CN(C)S(=O)(=O)c1ccc(Cl)cc1	-0.7	-5.7	37.9
C[C@@H]1CCCCO[C@H](CN(C)C(=O)CCCN(C)C)[C@H](C)CN([C@@H](C)CO)C(=O)c2cc(NC(=O)c3ccncc3)ccc2O1	16.4	-2.0	-61.1
C[C@@H]1CN([C@H](C)CO)C(=O)c2cc(NC(=O)Nc3ccc4c(c3)OCO4)ccc2O[C@@H](C)CCCCO[C@@H]1CN(C)Cc1ccc(C(F)(F)F)cc1	-70.6	·	80.6
CCCNC(=O)N1[C@H](CO)[C@@H](c2ccc(-c3ccccc3F)cc2)[C@@H]1C#N	-16.5	1.2	55.8
Cc1ccc(-c2cnc3c(c2)C(=O)N([C@H](C)CO)C[C@@H](C)[C@H](CN(C)Cc2ccccc2F)O3)cc1	-13.0	-4.2	85.6
COc1ccc(S(=O)(=O)N(C)C[C@H]2OCCCC[C@H](C)Oc3ccc(NC(=O)Cc4ccccc4)cc3C(=O)N([C@H](C)CO)C[C@H]2C)cc1	-84.1*	7.4	77.9
COc1ccc(S(=O)(=O)Nc2ccc3c(c2)C(=O)N([C@@H](C)CO)C[C@H](C)[C@H](CN(C)Cc2ccc(Cl)c(Cl)c2)OCCCC[C@@H](C)O3)cc1	-61.0	·	41.0
Cc1noc(C)c1S(=O)(=O)N(C)C[C@H]1OCCCC[C@@H](C)Oc2ccc(NS(=O)(=O)c3cccs3)cc2C(=O)N([C@@H](C)CO)C[C@@H]1C	-56.5	-4.4	·
CC(C)CC#Cc1cnc2c(c1)C(=O)N([C@H](C)CO)C[C@@H](C)[C@H](CN(C)C(=O)Nc1cc(F)ccc1F)O2	-83.2*	-6.9	106.7
CCCC#Cc1ccc([C@@H]2[C@H](CO)N3CCCCN(S(=O)(=O)c4ccccc4C)C[C@@H]23)cc1	-72.8	-96.3*	86.8
C[C@H]1CN([C@@H](C)CO)C(=O)c2c(c3ccccc3n2C)-c2ccccc2CO[C@@H]1CN(C)S(=O)(=O)c1cccs1	-85.6*	7.5	94.1
C[C@@H]1CCCCO[C@H](CN(C)C(=O)c2ccncc2)[C@@H](C)CN([C@H](C)CO)C(=O)c2cc(NC(=O)CCCCCC(=O)Nc3ccccc3N)ccc2O1	8.9	2.0	6.8
CO[C@H]1CN(C)C(=O)c2cc(NS(=O)(=O)CC(F)(F)F)ccc2OC[C@H](C)N(Cc2ccccn2)C[C@H]1C	-30.7	·	64.9
CCN1[C@@H]2Cn3c(ccc(/C=C/c4ccccc4)c3=O)[C@H]1[C@@H](C(=O)N1CCOCC1)[C@@H]2CO	-33.1	5.1	26.0
C[C@@H]1CN([C@H](C)CO)C(=O)Cc2cc(NC(=O)Cc3ccccc3)ccc2O[C@@H]1CN(C)Cc1ccc(Oc2ccccc2)cc1	-11.4	26.1	17.9
